# Source: PubChem BioAssay AID1233 (SRMLSC, 2008)
# Results with a measured potency or affinity are listed apart. Activity calls are given as the source filed them.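 How the source made its calls: active means a dose-response curve fit returns a half-maximal inhibitory concentration, extrapolated values included; inactive means the fit returns no such concentration.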
# Target: HMG-CoA reductase [Enterococcus faecalis] (UniProt Q9FD70)
# Experiment: inhibitors of E. faecalis class II HMGR, confirmation, biochemical, Enterococcus faecalis (AID 1233)
# Details: purified E. faecalis HMGR, NADPH absorbance 340 nm kinetics; series mostly up to 100 µM
row,SMILES,outcome
1,CCCCC1C2=C(CC(C)(C)CC2=O)OC2=C1C(=O)CC(C)(C)C2,inactive
2,O=C(CCCN1C(=O)/C(=C\c2cccs2)SC1=S)Nc1ccccn1,inactive
3,Cc1cc(C)n(C2CC(=O)N(c3ccccc3)C2=O)n1 (centres undefined),inactive
4,CC1=CC(C)C(C(=O)O)C(C(=O)O)C1 (centres undefined),inactive
5,Cc1noc(C)c1CSc1nc2sc(C)c(C)c2c(=O)n1C1CCCC1,inactive
6,O=C(Nc1ccc2c(c1)OCO2)c1ccc(COc2ccc3c(c2)CCC3)o1,inactive
7,Cc1ccc(S(=O)(=O)N(C)Cc2ccc(-c3nnco3)cc2)cc1,inactive
8,Fc1ccc(-c2csc3[n+]2CCS3)cc1,inactive
9,Cc1ccc(NC(=S)NC(=O)CC2CC(C)(C)OC2=O)cc1 (centres undefined),inactive
10,CC(=O)Nc1cccc(NC(=O)CSc2ccc(-c3cccnc3)nn2)c1,inactive
11,O=C1OC(c2cccs2)=N/C1=C/c1ccc(-c2cccc(C(=O)O)c2)o1,inactive
12,Fc1ccccc1CSc1nncn1NC/C=C/c1ccccc1,inactive
13,CC1CN(C(=O)c2ccncc2)CC(C)O1 (centres undefined),inactive
14,CCCCn1c(=O)c2ccccc2c2ccccc2c1=O,inactive
15,COC(=O)C1C(c2ccc(N(C)C)cc2)C(C(=O)OC)S(=O)(=O)CS1(=O)=O (centres undefined),inactive
16,O=C(O)c1cc(-c2ccc(N3CCOCC3)cc2)nn1-c1ccccc1Cl,inactive
17,COCc1cc(C)n(CC(=O)OC)c(=O)c1C#N,inactive
18,Cc1ccc(C(C(=O)NC(C)(C)C)N(Cc2ccc3c(c2)OCO3)C(=O)c2ccc(CN3CCOCC3)o2)o1 (centres undefined),inactive
19,CCC(=O)Nc1ccc2c(c1)nc(CN1CCCCC1)n2C,inactive
